# Many of the other results were omitted from the sample, so hits are more common in it than they were.
# Dicer processing – inhibitors of human Dicer processing of pre-microRNA | AID 1347074 | Q9UPY3 | z-score at 25 µM | cat-ELCCA pre-miR-21 Dicer processing, chemiluminescence; hits give high values | 47,000 compounds, 6% hits; in the data active means z-score above about 3, passing the limit was not always enough;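 further: plate controls were vehicle for no effect and no enzyme for full effect; higher signal means more uncleaved substrate so more Dicer inhibition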
# * = called active by the depositor.
SMILES,Dicer processing
COc1ccc2c(c1OC)C(=O)N1c3ccccc3N=C(c3ccc(C)cc3)CC21 (stereo not given),-0.19
CCCOc1cccc(-c2nnc(N)s2)c1,2.3
COc1ccc2c(c1)CCC1C2=NN(C)C1c1ccc(C(C)C)cc1 (stereo not given),1.1
C=CCN=C1CC(C)(C)CC(=O)/C1=C(\O)CCC(=O)OC,2.4
Cc1nn(-c2ccccc2)cc1/C=N/Nc1nc2ccccc2s1,2.2
CCS(=O)(=O)c1ccc(O)c(NC(=O)COCC(=O)O)c1,1
CC(=O)Nc1cccc(-n2nnc(SCC(=O)c3ccc4c(c3)OCCO4)n2)c1,-2.1
CCOc1ccc(S(=O)(=O)N(C(=O)C(C)C)c2ccc3oc(=O)sc3c2)cc1,3.1*
Cc1cc(C)c(N/C(N)=N/c2nc(C)cc(=O)[nH]2)c(C)c1,1.4
COc1ccc(C2C(C(=O)OC3CCCCC3)=C(C)NC3=C2C(=O)CC(C)(C)C3)cc1O (stereo not given),0.85
CC(C)OC(=O)C1C(=O)CC(C)(O)C(C(=O)OC(C)C)C1c1ccc(N(C)C)cc1 (stereo not given),-0.17
COc1cccc(C(=O)Nc2nc(SCc3ccc(Cl)cc3)n[nH]2)c1,-0.48
CCN1C(=O)C2(/C(=C(/O)c3ccc4c(c3)CC(C)O4)C(=O)C(=O)N2CCOC)c2ccccc21 (stereo not given),1.1
Cc1nc(N=Nc2ccc(S(=O)(=O)O)cc2S(=O)(=O)O)c(COP(=O)(O)O)c(C=O)c1O,3.1*
COc1ccc(Oc2coc3cc(OC(=O)c4ccc(F)cc4)ccc3c2=O)cc1,0.4
CSc1nnc2c(n1)OC(/C=C/c1ccccc1)Nc1ccccc1-2 (stereo not given),7.8
COCCOC(=O)c1c(C)oc2ccc(OC(=O)c3ccc(OC)cc3)cc12,-2.8
CS(=O)(=O)N1N=C(c2c(-c3ccccc3)c3cc(Cl)ccc3[nH]c2=O)CC1c1ccccc1F (stereo not given),2
Cc1ccccc1NC1=NS(=O)(=O)c2ccccc21,-2.4
CSc1nnc2c(n1)OC(C)Nc1ccccc1-2 (stereo not given),5.8
COc1cc(O)ccc1C1Nc2ccccc2-c2cc(C)nn21 (stereo not given),0.34
CC(=O)Nc1ccc(-n2sc3c(c2=S)-c2ccccc2NC3(C)C)cc1,5.3*
CCOC(=O)C1=NN(c2ccc(OC)cc2)C2C(=O)N(c3ccccc3)C(=O)C12 (stereo not given),4.7*
Fc1ccccc1Cc1cn2cc(-c3ccc(Br)cc3)nc2s1,0.87
CCSC1=C(C#N)C(c2ccccc2C)C(C(=O)OC)C(=O)N1 (stereo not given),-0.66
SMILES,Dicer processing
CC(C)(C)S(=O)(=O)/C(C#N)=C/NN1CCCCC1,0.08
c1ccc2c(Sc3ncnc4sccc34)cccc2c1,-2.6
CCCOC(=O)C1=C(C)NC2=C(C(=O)CC(C)(C)C2)C1c1ccccc1OCC (stereo not given),0.41
CC1(C)CC(=O)c2cnc(NC(=O)Nc3ccccc3)nc2C1,0.9
C=C(CC(=O)N1CCOCC1)C(=O)N1CCOCC1,-0.74
CC1=C(C(=O)OCCOc2ccccc2)C(c2cccnc2)C2=C(CC(C)(C)CC2=O)N1 (stereo not given),3.5*
Cn1cccc1CNCc1ccccn1,-0.3
C=CCOc1ccc(C(Nc2ccccn2)c2ccc3ccc(C)nc3c2O)cc1 (stereo not given),0.31
CN1CCC2(N3CCOCC3)C(C1)N=NN2c1cc(C(F)(F)F)cc(C(F)(F)F)c1 (stereo not given),0.39
Cc1ccc(-c2nc(NC(=O)c3c(F)cccc3F)sc2C)cc1Cl,1.3
COc1ccc(NS(=O)(=O)c2ccc(NS(=O)(=O)c3ccc(C)cc3)cc2)nn1,-0.33
CCOC(=O)c1c(NCc2cc(OC)ccc2O)sc2c1CCC2,4.1*
C/C(=C\c1cc(Br)cs1)[N+](=O)[O-],1.3
COc1ccc(Cc2nc(-c3ccc(C)cc3)no2)cc1OC,1.1
CCSc1nnc2c(n1)OC(C)=Nc1ccccc1-2,1.9
COc1ccc(Cl)cc1NC(=O)CSCC(=O)O,2.2
COc1ccc(OCC(O)Cn2c(NC3CCCCC3)nc3c2c(=O)n(C)c(=O)n3C)cc1 (stereo not given),3.3*
N#Cc1ccsc1NC(=O)c1ccc2c(c1)CCO2,1.7
Cn1c(=O)c2c(nc(NCCc3ccc(O)cc3)n2C)n(C)c1=O,-1.2
NC(=O)CN1C(C(=O)c2ccccc2)=C(N2CCOCC2)c2ccccc2S1(=O)=O,0.95
Cn1c(=O)c2c(nc(NCc3ccccc3)n2Cc2ccc(Br)cc2)n(C)c1=O,2.4
Cc1ccc(/C(O)=C2\C(=O)C(=O)N(CCCN3CCOCC3)C2c2ccc(F)cc2)cc1 (stereo not given),-0.14
COc1ccc(-c2sc(/N=C/c3cccs3)c(C#N)c2C)cc1OC,1.1
Cc1ccc(N2CC(O)=C(c3nc4ccccc4c(=O)[nH]3)C2=N)cc1,1.9
COc1ccc(-c2nc3cc(OC)c(OC)cc3c(=O)o2)cc1,2
SMILES,Dicer processing
Cc1ccnc(-n2c(=S)[nH]c3sc(C)c(C)c3c2=O)c1,0.49
O=C(CSc1nc(-c2ccco2)cc(C(F)(F)F)n1)N1CCN(c2cccc(Cl)c2)CC1,0.7
CC(C)c1ccc(OCc2nc(-c3ccccn3)no2)cc1,0.26
COC(=O)c1ccc(S(=O)(=O)NCCNc2ncc(Cl)cc2C(F)(F)F)n1C,0.44
O=C(CN1C(=O)c2ccccc2S1(=O)=O)NCCSc1ccc(Cl)cc1,1.1
COc1cc(NC(=O)c2ccc(Cl)cc2)nc(OC)n1,-0.16
CC12CN3CC(C)(CN(C1)C3c1ccc(O)c(O)c1)C2 (stereo not given),3.1*
Nc1nc(SCCCC(=O)NCCO)nc2sc3c(c12)CCCC3,5.5*
CCOC(=O)c1c(NC(=O)CCC(=O)O)sc(C)c1C,2.1
Cc1ccnc(Nc2nc(-c3ccc(O)c(O)c3)cs2)c1,3.9*
O=C(O)CCCC(=O)Nc1cccc2cccnc12,0.9
Cc1cc(C)c2c(=O)cc(-c3ccccc3Cl)oc2c1,1.6
Cc1ccnc(NC(c2ccccc2F)c2ccc3cccnc3c2O)c1 (stereo not given),4.3
CCOc1ccc(C2c3c(oc4ccc(F)cc4c3=O)C(=O)N2Cc2ccco2)cc1 (stereo not given),0.16
O=C(Nc1cccc(C(F)(F)F)c1)c1cncc(C#Cc2ccccc2)c1,-2.4
C=CCOC(=O)C1=C(C)NC2=C(C(=O)CCC2)C1c1cccc(F)c1 (stereo not given),-0.43
O=C(c1ccccc1)c1cccn1S(=O)(=O)c1cc(C(F)(F)F)cc(C(F)(F)F)c1,0.94
CN1C(=O)c2cccc3c(S(=O)(=O)NCC(=O)O)ccc1c23,3.1*
O=C(Nc1cccc(-c2nc3ncccc3o2)c1)c1ccc([N+](=O)[O-])o1,-0.2
Nc1nonc1-c1nc2ccccc2n1CC(=O)N1CCN(c2ccc(F)cc2)CC1,3.4*
COc1cccc(-c2nnc(SCc3ccc(Cl)cc3)o2)c1,3.1*
Cc1nc(C)c(S(=O)(=O)NCc2nn(-c3ccccc3)nc2C)s1,-2
COc1cccc2c1OC1(N3CCOCC3)CCCCC1C2C[N+](=O)[O-] (stereo not given),3.6*
CNc1ccccc1C(=O)NNC(=O)c1cccnc1Oc1ccccc1,0.45
O=C1CC2(CCCC2)CC(=O)N1Cc1csc2ccccc12,0.57
SMILES,Dicer processing
O=C(CCc1ccccc1)NC1CCSC1=O (stereo not given),0.1
C=CCOC(=O)C1=C(C)NC2=C(C(=O)CC(C)(C)C2)C1c1ccccc1OC (stereo not given),0.3
CCOC(=O)c1c(O)c(O)c(C(=O)OCC)n1-c1ccccc1,-0.94
CC(C)(C)c1ccc(C2Nc3cccc4cccc(c34)N2)cc1,5*
CCOC(=O)C(=CNc1ccc(F)c(C#N)c1)C(=O)OCC,3.4*
Cn1c(=O)[nH]c(=O)c2c1nc(NCc1ccco1)n2Cc1ccc(F)cc1,-2.7
N#CC1=C(OC(=O)c2c(F)cccc2Cl)c2ccc(Cl)cc2N(S(=O)(=O)c2ccc(Cl)cc2)CC1,-1.1
CC(C)Cc1nc2sc3c(NCCN4CCOCC4)ncnc3c2c2c1COC(C)(C)C2,0.14
CC(C)OC(=O)Cn1cnc([N+](=O)[O-])n1,-0.76
O=C(COc1ccccc1)N(Cc1cccs1)C1CCS(=O)(=O)C1 (stereo not given),3.1*
O=C(NC(=S)NCC1CC1)c1ccccc1,-0.16
O=C(C1c2ccccc2Oc2ccccc21)N1CCCC1,4*
CCCC1=NN(c2ccccc2)C(=O)/C1=C/c1ccc(Cl)cc1,-2.8

# Screening data as filed in PubChem.
